In PubChem BioAssay (NCI):
Compounds without any hit were thinned out: in the full panel of roughly 79,000, 15% have a hit. Active and inactive are the calls of the source. Cut-off read from the data, not from the text of the source: active = growth inhibition above about 70%; inactive = the rest.

Experiments:
[1] = NCI Yeast Anticancer Drug Screen. Data for the rad50 strain (AID 155);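 note: 0% = growth of vehicle-only cultures of the same strain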; conditions: S. cerevisiae rad50 strain growth inhibition; at 50.0 µM; stronger effect = higher value
Method in brief: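 DNA repair mutant yeast, compound exposure, growth read-out; inhibition is taken relative to vehicle.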

[2] = NCI Yeast Anticancer Drug Screen. Data for the mec2-1 strain (AID 157); conditions: S. cerevisiae mec2-1 strain, at 50.0 µM, stronger effect = higher value
Method in brief: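 Test agents were screened against the mec2-1 yeast strain, with defined DNA repair or cell cycle alteration. Growth was scored as inhibition against vehicle-only controls.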

[3] = NCI Yeast Anticancer Drug Screen. Data for the sgs1 mgt1 strain (AID 161);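 note: 0% = growth of cultures given vehicle only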; conditions: S. cerevisiae sgs1 mgt1 strain, at 50.0 µM, stronger effect = higher value
Method in brief: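 Mutant yeast exposed to compound; growth scored against vehicle-only wells.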

[4] = NCI Yeast Anticancer Drug Screen. Data for the cln2 rad14 strain (AID 165);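 note: 0% = growth equal to vehicle treated cultures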; conditions: S. cerevisiae cln2 rad14 strain, at 50.0 µM, stronger effect = higher value
Method in brief: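 Growth of compound-exposed yeast (cln2 rad14 genotype) measured and expressed as inhibition relative to vehicle.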

[5] = NCI Yeast Anticancer Drug Screen. Data for the bub3 strain (AID 167); conditions: S. cerevisiae bub3 mutant strain, at 50.0 µM, stronger effect = higher value
Method in brief: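 In this screen, a yeast mutant lacking normal mitotic checkpoint function is challenged with compound. Relative growth versus vehicle gives the inhibition value.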

[6] = NCI Yeast Anticancer Drug Screen. Data for the mlh1 rad18 strain (AID 175); conditions: S. cerevisiae mlh1 rad18 strain growth inhibition; at 50.0 µM; stronger effect = higher value
Method in brief: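 In this whole-cell yeast screen, a strain with altered DNA damage repair is challenged with compound, and its growth is measured against matched vehicle-treated controls.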

Measured: growth inhibition

Cc1ccc(N2C(=O)CSC2=S)cc1C
inactive: [1] -1.7% | [2] -15.7% | [3] -30% | [4] -38% | [5] -29% | [6] -9.5%

CC(=O)Nc1c(C)n(C)n(-c2ccccc2)c1=O
inactive: [1] -2.45% | [2] -12.7% | [3] 23.4% | [4] 31.1% | [5] 17.6% | [6] 13.6%

CC1C(=O)OC(=O)C1C (configuration not stated)
inactive: [1] -11.2% | [2] -6.2% | [3] 11.5% | [4] 4% | [5] -4.6% | [6] 8.8%

CC(=O)c1ccc2ccccc2c1O
inactive: [1] 2.6% | [2] -11.7% | [3] -25.5% | [4] -11.1% | [5] -3% | [6] -5.45%

O=S1(=O)NNC(=NCc2ccc(Cl)c(Cl)c2)c2ccccc21
inactive: [1] 11.2% | [2] -11.8% | [3] -6.15% | [4] -1.4% | [5] 3.2% | [6] -16.4%

Cc1ncc([N+](=O)[O-])n1CCNC(=O)CCC(=O)NCCCn1ccnc1[N+](=O)[O-]
inactive: [1] -16.1% | [2] -22.9% | [3] -1.45% | [4] 21.7% | [5] -31.8% | [6] 14.9%

CC(=O)N1CC(=O)N2C(=O)/C(=C/c3ccc(Cl)cc3)N=C12
inactive: [1] 2.3% | [2] 1.35% | [3] 11.9% | [4] 3.35% | [5] 9.45% | [6] -42.4%

CC1=CC(=O)C(C(C)C)=CC1=O
inactive: [1] -9.55% | [2] 7.25% | [3] -4.25% | [4] 22.6% | [5] 4.7% | [6] 0.5%

COc1ccc(Cc2c3cc(OC)c(OC)cc3cc[n+]2C)cc1
inactive: [1] -0.05% | [2] -28.4% | [3] -17.9% | [4] -2.45% | [5] -10.8% | [6] -6.15%

CCCS(=O)(=O)N(CC)CC
inactive: [1] -0.4% | [2] -10.8% | [3] -1.9% | [4] -27.5% | [5] -5.65% | [6] -15.4%

CCCCOC(=O)c1ccc(NC(=O)Nc2cc([N+](=O)[O-])ccc2F)cc1
active: [6] 71.2%
inactive: [1] 56.4% | [2] 54.6% | [3] 63% | [4] 54.6% | [5] 12.3%

CSc1nnc(COc2ccc(Cl)cc2)o1
inactive: [1] 22.3% | [2] 5.75% | [3] 26.1% | [4] 29.4% | [5] 12.8% | [6] 20.7%

CCCCCC(=O)OCC(COC(=O)CCCCC)OC(=O)CCCCC
inactive: [1] -2.65% | [2] 23.1% | [3] -5.05% | [4] 12.6% | [5] 10.9% | [6] 20.6%

OC1CCC2=C(C1)C1CCC2C1 (configuration not stated)
inactive: [1] 9.05% | [2] -10.7% | [3] -11.8% | [4] -18.4% | [5] -12% | [6] 15.8%

NC(=S)NCCN1CCOCC1
inactive: [1] -8.85% | [2] -5.95% | [3] -1.9% | [4] -15.7% | [5] 2.25% | [6] 10%

Nc1nc(Nc2ccccc2)c2ncn(C3OC(CO)C(O)C3O)c2n1 (configuration not stated)
inactive: [1] 12.7% | [2] 1.25% | [3] 0.25% | [4] -1.35% | [5] 3.6% | [6] -12.3%

O=S(=O)(Nc1cccc(C(F)(F)F)c1)c1ccc(F)cc1
inactive: [1] 6.95% | [2] 9.5% | [3] 11% | [4] 12.9% | [5] -3.5% | [6] 42.9%

CN(C)S(=O)(=O)Cc1ccccc1
inactive: [1] 7.95% | [2] -6.65% | [3] -6.65% | [4] -73.5% | [5] 6.75% | [6] -7.1%

O=c1[nH]c(CCCc2ccccc2)c(Br)c(=O)[nH]1
inactive: [1] -1.5% | [2] -7.65% | [3] 3.35% | [4] -4.35% | [5] 15.1% | [6] 24.4%

O=C(NC(=S)Nc1ccsc1)c1ccccc1
inactive: [1] 14.6% | [2] 0.7% | [3] 2.6% | [4] 8.85% | [5] -2.15% | [6] -6.35%

C=CCN1C(=O)NC(=O)C1c1ccsc1 (configuration not stated)
inactive: [1] -14.7% | [2] -0.25% | [3] -22.2% | [4] -34.2% | [5] -1.45% | [6] 2.6%

O=C(O)CNCCO
inactive: [1] -0.35% | [2] 7.75% | [3] 6.65% | [4] 0% | [5] 22.2% | [6] -0.25%

CC(C)CCOC(=O)C(C)(O)C(Cl)c1ccccc1 (configuration not stated)
inactive: [1] 2.9% | [2] 2.55% | [3] -13.2% | [4] 1.35% | [5] 6.25% | [6] -6.95%

COc1ccc2c(N=[N+]=[N-])c(-c3ccccc3)c(=O)oc2c1
inactive: [1] 11.8% | [2] 2.6% | [3] 35.6% | [4] 17.2% | [5] 3.15% | [6] 30.9%

c1cc2c3c(cc4c(c3c1)CCCC4)CC2
inactive: [1] -6.95% | [2] -20.9% | [3] -12.9% | [4] -23.6% | [5] 5.45% | [6] -4.75%

COc1c2ccoc2nc2c(O)c3c(c(CC=C(C)C)c12)OCO3
inactive: [1] -6.65% | [2] -7% | [3] -4.7% | [4] 16.2% | [5] -4.9% | [6] -2.95%

N#CNC(=NCCO)NCCO
inactive: [1] 25.8% | [2] 7.3% | [3] -2.25% | [4] 11.3% | [5] -0.35% | [6] 26.6%

CN(C)NC(=S)NC12CC3CC(CC(C3)C1)C2
inactive: [1] -15.3% | [2] -5.25% | [3] -10.2% | [4] -18.9% | [5] -2.8% | [6] 11.8%

N#CCc1csc(-c2ccccc2)n1
inactive: [1] 26.6% | [2] 16.8% | [3] 6.2% | [4] 15.2% | [5] 1.55% | [6] 27%

Cc1ccn2c(=O)c(CCBr)c(C)nc2c1
inactive: [1] 12.8% | [2] -4.65% | [3] 5.25% | [4] 13.8% | [5] 6.05% | [6] 2.25%

COC(=O)C(N)CO (configuration not stated)
inactive: [1] -40.5% | [2] -27% | [3] -39.8% | [4] 4.35% | [5] -34.8% | [6] -26.1%

CC1(C)N=C(N)N=C(N)N1c1cccc(CCC(=O)Nc2cccnc2)c1
inactive: [1] 19.4% | [2] 1.4% | [3] 5.2% | [4] 9.05% | [5] -4.5% | [6] -6.3%

CCOC(=O)c1nc2ccc(C(F)(F)F)cc2nc1Nc1ccc(Cl)c(Cl)c1
inactive: [1] -22.1% | [2] 4.1% | [3] -13.9% | [4] -19% | [5] -1.35% | [6] 6.15%

Nc1ccccc1CCO
inactive: [1] 14.5% | [2] -6.75% | [3] 30.9% | [4] 13.2% | [5] -5.8% | [6] 19.5%

N#C/C(=C\c1ccco1)C(N)=O
inactive: [1] -11% | [2] -7% | [3] -14.6% | [4] 5.25% | [5] 10.9% | [6] -10.7%

CC1Cc2c([nH]c(=O)n(C)c2=O)O1 (configuration not stated)
inactive: [1] 1.15% | [2] 8.2% | [3] 8.4% | [4] -1.5% | [5] -21.1% | [6] 2.1%

CC(=O)Nc1ccc(-c2nnc(SCC(=O)Nc3ccccc3C)o2)cc1
inactive: [1] -6.55% | [2] -5.25% | [3] -19.9% | [4] 4.65% | [5] -8.55% | [6] -18.1%

CCOC(=O)C(=O)Nc1ccccc1C(C)C
inactive: [1] 12.4% | [2] 6.05% | [3] 0.2% | [4] -7.15% | [5] -9% | [6] 6.35%

CC(C)(C)c1ccc(O)c(C(c2cc(C(C)(C)C)ccc2O)c2cc(C(C)(C)C)ccc2O)c1
active: [1] 97.2% | [2] 98.7% | [3] 98% | [4] 97.6% | [5] 96.5% | [6] 96.8%

Cc1sc2nc(N(C)C)oc(=O)c2c1C
inactive: [1] 28.8% | [2] 51% | [3] 33.6% | [4] 1.5% | [5] 64.4% | [6] 50.5%

c1ccc2c[n+]3cc4ccccc4cc3cc2c1
inactive: [1] 30.9% | [2] 23.4% | [3] 53.7% | [4] 31.3% | [5] 33% | [6] 56.1%

CCOC(=O)C1C(c2cc(OC)c(OC)c(OC)c2)c2cc3c(cc2OC1(C)N1CCCC1)OCO3 (configuration not stated)
inactive: [1] 7.15% | [2] -0.45% | [3] -12.3% | [4] 20.5% | [5] 1.55% | [6] 22.1%
